Data from PubChem BioAssay (NCATS).
Inconclusive results are not listed. Values without a mark were called inactive. Calls follow the shape of the dose curve; as a rule, active = well fitted cell-killing curve with a large enough effect; inconclusive = small, poorly fitted or top-dose-only effect; inactive = no such curve, though single readings can be large or run the other way.

experiment: qHTS of pediatric cancer cell lines to identify multiple opportunities for drug repurposing: Primary screen for Saos-2 cells (AID 1347097); conditions: Saos-2 viability, CellTiter-Glo ATP luminescence, 48 h; series mostly up to 46 µM; activity change, negative = cytotoxic: at the top concentration; also: nearly all actives have a fitted effect of over 40% in size
Text: Drug repurposing or repositioning has been offered as a strategy for drug development in oncology programs. This approach has special potential for childhood cancers and other rare or orphan diseases, where the expected return on new drug development has been a disincentive to pharmaceuticals. […] In this project we exploit the poly-pharmacology of drugs to discover new indications via phenotypic screening of a panel of 19 well-characterized cell lines derived from solid tumors seen in children and adolescents. The goal is to identify approved drugs with previously unrecognized anticancer properties that has the potential to reveal new mechanisms and biological processes involved in carcinogenesis or drug resistance. We employed a titration-based paradigm (quantitative high-throughput screening or qHTS), where all compounds were tested at multiple concentrations for their effect on cell viability. Concentration-response curves (CRCs) were derived directly from the primary screen, and both potency and efficacy values were used to identify compounds with robust bioactivity profiles. We screened the NIH Chemical Genomics Center (NCGC) Pharmaceutical Collection (NPC) and Mechanism Interrogation Plate (MIPE) small molecule collections of approved and investigational compounds against these cell lines; and measured metabolically active cells after 48 hours of compound treatment as a proxy for cell viability. […] Assay Submitter: Nathalia J. Martinez, National Center for Advancing Translational Sciences, National Institutes of Health, Rockville, MD, USA; email: natalia.martinez@nih.gov Shen, M et al. Quantitative high-throughput phenotypic screening of pediatric cancer cell lines identifies multiple opportunities for drug repurposing. Oncotarget 2017 Dec 19;9(4):4758-4772. PMID 29435139.
The cells were obtained from University of North Carolina (UNC), Pediatric Preclinical Testing Program (PPT), and Coriell Institute (CI). qHTS cell viability assay: Cells were assayed in growth media at a density of 500-1,000 cells/well. Five microliters of cells were dispensed into 1,536-well, white, solid-bottom, TC-treated plates (Greiner Bio One) using a multidrop dispenser and incubated at 37 degrees C, 5% CO2, under a humidified atmosphere for 5 hours. Twenty-three nanoliters of compounds and controls (neutral control DMSO or positive control bortezomib at final concentration of 2.3 µM) were subsequently transferred by Kalypsys pintool. For primary screens, the MIPE collection was tested at 11-point dilutions (final concentrations range from 0.78 nM to 46 µM) and the NPC collection at 8-point dilutions (final concentrations range from 0.59 nM to 46 µM). Compounds tested in follow-up screens were assayed at 11-point dilutions. Cells were incubated for 48 hours, followed by addition of 3 µL of CellTiter-Glo (Promega). After a 15 min incubation at room temperature, samples were analyzed for luminescence intensity using a ViewLux High-throughput CCD imager equipped with clear filters.
% is scaled to controls: 0 for no effect and ±100 for the full control effect.

Row | Structure (SMILES) | activity change, negative = cytotoxic
1 | CN1CCC(=C2c3ccccc3CCc3cccnc32)CC1 | -15%
2 | CC(C)(C)c1ccc(C(=O)CCCCl)cc1 | 1.9%
3 | CN1CCCN=C1/C=C/c1cccs1 | 5.95%
4 | c1ccc(C(O[C@H]2CCCN(CCc3ccc4c(c3)OCO4)C2)c2ccccc2)cc1 | -4.4%
5 | CCCCC(CC)CNC(=O)CC(C)OC(=O)CCC(=O)O (stereo not given) | -10.7%
6 | CC(CCc1ccc2c(c1)OCO2)NN (stereo not given) | -1.31%
7 | CCC(=O)Oc1ccc2c(c1)CC[C@@H]1[C@@H]2CC[C@@]2(C)[C@H]1C[C@@H](OC(=O)CC)[C@@H]2OC(=O)CC | 19.9%
8 | CC(=O)N(c1onc(C)c1C)S(=O)(=O)c1ccc(N)cc1 | 23.8%
9 | COc1cc(OC)nc(O[C@H](C(=O)O)C(OC)(c2ccccc2)c2ccccc2)n1 | -24.5%
10 | CCCCCCCCCCCCCCCCCCN(C)C | -15.2%
11 | Cc1ccc2ccc(Cl)cc2n1 | -2.49%
12 | CC(C)C[C@@H]1[C@H](c2ccccc2)OC(=O)N1CCCN1CCCCCC1 | -15.8%
13 | CC(=O)O[C@@H]1CC2C3CCc4cc(OC(=O)c5ccccc5)ccc4C3CCC2(C)[C@H]1OC(C)=O (stereo not given in full) | 14.1%
14 | Oc1ccccc1 | 17.9%
15 | CCC[C@H](N[C@@H](C)C(=O)N1[C@H](C(=O)O)C[C@@H]2CCCC[C@@H]21)C(=O)OCC | -20.8%
16 | CC(=O)OCC(=O)Nc1cc(C#N)cc(NC(=O)COC(C)=O)c1Cl | 1.91%
17 | Cc1ccc(Cl)c(OCC(O)CNC(C)(C)C)c1 (stereo not given) | -6.15%
18 | Cc1ncc([N+](=O)[O-])n1C | 45.9%
19 | COC(=O)c1c(Cl)c(Cl)c(C(=O)OC)c(Cl)c1Cl | -21.1% [at 92.7 µM]
20 | CO[C@]1(NC(=O)CSC(F)F)C(=O)N2C(C(=O)O)=C(CSc3nnnn3CCO)CO[C@H]21 | -14.1%

Row | Structure (SMILES) | activity change, negative = cytotoxic
21 | CCCCCC[C@@H](CCC)C(=O)O | -12.5%
22 | CC(=O)c1cc2ccccc2s1 | 21.1%
23 | C[N+](C)(CCOc1ccccc1)Cc1cccs1 | 8.57%
24 | Cc1c(C)c2c(c(C)c1OC(=O)CCC(=O)OCCO)CC[C@@](C)(CCC[C@H](C)CCC[C@H](C)CCCC(C)C)O2 | -8.86%
25 | Nc1c(NC/C=C\COc2cc(CN3CCCCC3)ccn2)c(=O)c1=O | -6.74% [at 16.1 µM]
26 | CC1c2ccccc2CN1NC(=O)c1ccc(Cl)c(S(N)(=O)=O)c1 (stereo not given) | -7.11%
27 | COc1ccc2cc(C=O)ccc2c1 | 23.6%
28 | COC(=O)c1cc(S(N)(=O)=O)ccc1OC | 7.12%
29 | CC(C)(C)NCC(O)COc1ccccc1OCC1CCCO1 (stereo not given) | 11.5%
30 | CC(=O)Nc1c(I)c(NC(C)=O)c(I)c(C(=O)O)c1I | 5.8%
31 | Cc1c(F)cc2c(=O)c(C(=O)O)cn3c2c1CCC3C (stereo not given) | 37.9%
32 | CCOC(=O)OCC/C(SC(=O)OCC)=C(\C)N(C=O)Cc1cnc(C)nc1N | -28.6%
33 | CC(C)OC(=O)c1cc2c(OCC(O)CNC(C)(C)C)cccc2[nH]1 (stereo not given) | -15.7%
34 | C=CC[N+]1([C@H]2C[C@H]3[C@@H]4CC[C@H]5C[C@H](OC(C)=O)[C@@H](N6CCCCC6)C[C@]5(C)[C@H]4CC[C@]3(C)[C@H]2OC(=O)CC)CCCCC1 | 18.4%
35 | O=C1Nc2cc(Cl)ccc2Oc2ccccc21 | -13.4%
36 | O=C(NN1CCCC1)NS(=O)(=O)c1ccc(Cl)cc1 | -24.9%
37 | CCCC(=O)OCOC(=O)C1=C(C)NC(C)=C(C(=O)OC)C1c1cccc(Cl)c1Cl (stereo not given) | 2.9%
38 | CN1CC(=O)N2[C@H](c3ccc4c(c3)OCO4)c3[nH]c4ccccc4c3C[C@@H]2C1=O | 7.58%
39 | C[C@H]1C[C@H]2[C@@H]3CCC4=CC(=O)C=C[C@]4(C)[C@H]3C(=O)C[C@]2(C)[C@@]1(O)C(=O)CO | 31.3%
40 | O=C(OCCN1CCOCC1)c1cccnc1Nc1cccc(C(F)(F)F)c1 | -3.57%
